{"source": "the supplement of paper PMC10338343", "note": "± gives the standard deviation.", "data": [{"tested_on": "MILI (PIWIL2) piRISC loaded with L1MC piRNA (26 nt)", "assay": "pre-steady-state target cleavage rate (min^-1); guide: L1MC piRNA 5'p-UAACUAAAUACUAUGCAAGCUGUAGG; MIWI and MILI are mouse PIWI proteins and EfPiwi is from a freshwater sponge; tags in brackets are library labels; higher = faster piRNA-guided slicing of the target", "details": "auxiliary factor: 500 nM mouse GTSF1", "procedure,_shortened": "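In Cleave-'n-Seq, a transcribed, DNA-blocked target RNA library (0.1 nM) was combined with 1 nM active affinity-purified piRISC bearing one synthetic guide, with or without 500 nM GTSF1 partner protein. Reactions ran in HEPES–potassium acetate buffer at 33 °C for 0–8 or 0–960 min. Uncleaved targets were sequenced and normalised to depth and to weakly complementary targets, three trials were pooled, and k3 was capped at 0.0001 min^-1. The pre-steady-state cleavage rate was obtained by fitting a burst-and-steady-state model.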", "values": [{"sequence": "UCCUGGAACACCUUGCAUAGUAUUUACAAA", "pre-steady-state target cleavage rate": "0.071 ± 0.02"}, {"sequence": "UCCUGGAUGUCGAUGCAUAGUAUUUAGUGUA", "pre-steady-state target cleavage rate": "0.149 ± 0.045"}, {"sequence": "UCCUCCUACAGCUUGGAUAGUAUUUAGAUA", "pre-steady-state target cleavage rate": "0.139 ± 0.019"}, {"sequence": "UCCUGGUACAGCUUGCAAAGUAUAUAGUUA", "pre-steady-state target cleavage rate": "0.0931 ± 0.016"}, {"sequence": "UCCUGGUACACGAUGCAUAGUAUUUACAAA", "pre-steady-state target cleavage rate": "0.00826 ± 0.0057"}, {"sequence": "UCCUGGAUGUCGAAGCAUAGUAUUCUAGUUA", "pre-steady-state target cleavage rate": "0.0193 ± 0.0065"}, {"sequence": "UCCUGGAUGUCGUUGUCAUAGUAUUUAGUUA", "pre-steady-state target cleavage rate": "0.00743 ± 0.0049"}, {"sequence": "UCCUGGUACAGCUUGCAAAGAAUUUAGUUA", "pre-steady-state target cleavage rate": "0.00951 ± 0.0059"}, {"sequence": "UCCUCCUACAGCUUGCAUACUAUAUAGUUA", "pre-steady-state target cleavage rate": "0.0619 ± 0.015"}, {"sequence": "UCCUGGAUGAGCUUGCAUUCUAUUUAGUUA", "pre-steady-state target cleavage rate": "0.0348 ± 0.0092"}, {"sequence": "UCCUGGAUCACGAUGCAUAGUAUUUAGAAA", "pre-steady-state target cleavage rate": "0.111 ± 0.017"}, {"sequence": "UCCUGGAUGUCCUUGCAAAGUAUUUAGAUA", "pre-steady-state target cleavage rate": "0.0324 ± 0.012"}, {"sequence": "UCCUGGAUGUGGUUGCAUAGUAUUUAGAAA", "pre-steady-state target cleavage rate": "0.0521 ± 0.022"}, {"sequence": "UCCUGGAUGUCCAUGCAUAGUAAUUAGUUA", "pre-steady-state target cleavage rate": "0.0249 ± 0.0072"}, {"sequence": "UCCUGGAUGUCGAAGCAUAGUAUUAUGUUA", "pre-steady-state target cleavage rate": "0.00859 ± 0.0044"}, {"sequence": "UCCUGGAUGUGCUUGCAUAGUAUUAUGUUA", "pre-steady-state target cleavage rate": "0.0376 ± 0.013"}, {"sequence": "UCCUGGAUGAGCUUGCAUAGUAAAUAGUAA", "pre-steady-state target cleavage rate": "0.0816 ± 0.026"}, {"sequence": "UCCUGGAUCAGCUUGCAUAGUAUUUUGUAA", "pre-steady-state target cleavage rate": "0.0574 ± 0.016"}, {"sequence": "UCCUGGAUGUGCUUGCAUAGUAUUUCGUUA", "pre-steady-state target cleavage rate": "0.0261 ± 0.0098"}, {"sequence": "UCCUGGAUGUCCUUGCAUAGUAUUUUCAAA", "pre-steady-state target cleavage rate": "0.023 ± 0.0094"}, {"sequence": "UCCUCCUACAGCUUGCAUAGUAAAUAGAAA", "pre-steady-state target cleavage rate": "0.0692 ± 0.02"}, {"sequence": "UCCUGGAUGUCCUACCAUAGUAUUUAGUUA", "pre-steady-state target cleavage rate": "0.0632 ± 0.015"}, {"sequence": "UCCUGGUACACCUUGGAUAGUAUUUAGUUA", "pre-steady-state target cleavage rate": "0.223 ± 0.069"}, {"sequence": "UCCUGGAUGAGCUUGCAUAGUAUUAUGUUA", "pre-steady-state target cleavage rate": "0.172 ± 0.036"}, {"sequence": "UCCUGGAUGUCCUAGCAUAGUAUUUUGUUA", "pre-steady-state target cleavage rate": "0.0105 ± 0.0061"}, {"sequence": "UCCUGGAUCAGCUUGCAUAGUAUUUUCAAA", "pre-steady-state target cleavage rate": "0.0677 ± 0.013"}, {"sequence": "UCCUGGAUGAGCUUGCAUAGUAUUAGUUA", "pre-steady-state target cleavage rate": "0.0846 ± 0.015"}, {"sequence": "UCCUGGAUGUCGAACCAUAGUAGUUUAGUUA", "pre-steady-state target cleavage rate": "< 0.0001"}, {"sequence": "UCCUGGAUGAGCUUGCAUAGUAUUCUAGUUA", "pre-steady-state target cleavage rate": "0.165 ± 0.029"}, {"sequence": "UCCUGGAUGAGCAACCAUAGUAUUUAGUUA", "pre-steady-state target cleavage rate": "0.0437 ± 0.011"}, {"sequence": "UCCUGGUACAGCUUGCUUAGUAUUUACAAA", "pre-steady-state target cleavage rate": "0.0242 ± 0.009"}, {"sequence": "UCCUCGUACAGCUUGCAUAGUAUUUACUUA", "pre-steady-state target cleavage rate": "0.0971 ± 0.015"}, {"sequence": "UCCUGGAUCACCUUGCAUAGAAUUUAGUUA", "pre-steady-state target cleavage rate": "0.017 ± 0.0097"}]}]}
